Assay results reported in paper PMC4242493, “Sequence specificity incompletely defines the genome-wide occupancy of Myc”.
Over roughly 33,000 sequences, “normalized occupancy” has its median near 0.075; the highest 2% begin near 0.095. Shown is part of a subset that was picked to be rich in the highest values.

Target: MaxL homodimer (Homo sapiens, UniProt P61244 1-160)
Assay: universal protein-binding microarray (PBM); PBS-based mixture, 10 nM His-tagged protein dimer, 2% milk, 200 ng/uL BSA, 50 ng/uL salmon testes DNA, 0.02% TX-100; detection with Alexa 488 anti-His antibody;; high values mean tight binding
Details: protein: recombinant; tags: C-terminal His-tag (pET21a); chain copies: 2; dsDNA, one strand shown
Outline: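 A His-tagged protein dimer at 10 nM was incubated on Agilent 4 x 44 K arrays of the 'all 10-mer' universal design, then labelled with 10 ng/μL fluorophore-conjugated anti-His antibody and scanned on a GenePix 4400A. A fluorescence intensity was assigned to each 8-mer. Binding occupancy is each such intensity normalised to that of the highest-ranked one.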

Chain of MaxL homodimer (P61244 whole entry): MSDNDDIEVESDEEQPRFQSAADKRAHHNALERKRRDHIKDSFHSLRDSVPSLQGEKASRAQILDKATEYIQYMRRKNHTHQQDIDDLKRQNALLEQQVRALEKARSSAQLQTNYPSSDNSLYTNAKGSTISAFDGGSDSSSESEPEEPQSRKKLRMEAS

Compared with CTTGTGCC, ACTGTGAT is lower in binding signal: 0.0778 normalized occupancy for the first, 0.0734 normalized occupancy for the second.

Going from CCTGTGCG to CATGTGCC, the binding signal rises from 0.0733 normalized occupancy to 0.149 normalized occupancy.

First: CATGTTCG
Second: GATGTGCC
The binding signal of the first is higher: 0.0882 normalized occupancy for the first, 0.0796 normalized occupancy for the second.

Compared with AATGTGAT, CGTAGCAG is lower in binding signal: 0.101 normalized occupancy for the first, 0.0734 normalized occupancy for the second.

First: CGTGAAGA
Second: TATCTTAA
The binding signal of the first is higher: 0.0801 normalized occupancy for the first, 0.0728 normalized occupancy for the second.

Going from TTCTCAAA to CTGCTCCC, the binding signal falls from 0.0808 normalized occupancy to 0.0741 normalized occupancy.

Going from ACGGTTAA to CTGCAGCA, the binding signal rises from 0.0751 normalized occupancy to 0.0755 normalized occupancy.

First: GACCTTAC
Second: CCAAGCTA
The binding signal of the first is higher: 0.0765 normalized occupancy for the first, 0.0731 normalized occupancy for the second.

Going from AATGTGTG to AGTGTGTG, the binding signal falls from 0.0963 normalized occupancy to 0.0828 normalized occupancy.

Going from AATGTGTA to GATGTGCA, the binding signal falls from 0.0864 normalized occupancy to 0.0814 normalized occupancy.

Compared with AATGTGCA, AGTGTTCA is lower in binding signal: 0.0888 normalized occupancy for the first, 0.0774 normalized occupancy for the second.

Compared with CGTGTTCA, GGTGTTCA is lower in binding signal: 0.1 normalized occupancy for the first, 0.0754 normalized occupancy for the second.

First: AATGTGCC
Second: TATGTGCA
The binding signal of the first is lower: 0.0816 normalized occupancy for the first, 0.084 normalized occupancy for the second.

First: AATGTGCG
Second: CATGTGCA
The binding signal of the first is lower: 0.0957 normalized occupancy for the first, 0.149 normalized occupancy for the second.

Going from CATAATTA to TACTAATA, the binding signal falls from 0.0816 normalized occupancy to 0.0814 normalized occupancy.

First: CGAGCAGA
Second: ACATCCGC
The binding signal of the first is lower: 0.0731 normalized occupancy for the first, 0.0795 normalized occupancy for the second.

First: TACTTATA
Second: GTAAATCA
The binding signal of the first is higher: 0.0836 normalized occupancy for the first, 0.0784 normalized occupancy for the second.

Compared with ACCTCGTG, ACATCGTC is lower in binding signal: 0.156 normalized occupancy for the first, 0.0753 normalized occupancy for the second.

First: ACCTCGTC
Second: ACATCGTG
The binding signal of the first is lower: 0.0738 normalized occupancy for the first, 0.0998 normalized occupancy for the second.

Compared with ATCTCGTA, ATCTCGTG is higher in binding signal: 0.0765 normalized occupancy for the first, 0.0991 normalized occupancy for the second.

First: ACCTCATA
Second: ACCTCGTA
The binding signal of the first is lower: 0.0788 normalized occupancy for the first, 0.0827 normalized occupancy for the second.

First: AGCTCGTG
Second: ACCTCATG
The binding signal of the first is lower: 0.0836 normalized occupancy for the first, 0.113 normalized occupancy for the second.

Compared with ACCTCATC, ACATCGTA is higher in binding signal: 0.0736 normalized occupancy for the first, 0.0832 normalized occupancy for the second.

First: AGACGTCC
Second: CAGCAATG
The binding signal of the first is lower: 0.0732 normalized occupancy for the first, 0.082 normalized occupancy for the second.

Compared with CTTACAAC, ATGTTTGG is higher in binding signal: 0.0757 normalized occupancy for the first, 0.0806 normalized occupancy for the second.

Going from CTCATGAA to CCTTGCGA, the binding signal falls from 0.0856 normalized occupancy to 0.0752 normalized occupancy.

First: CCCATGTC
Second: CCCATGCG
The binding signal of the first is lower: 0.0854 normalized occupancy for the first, 0.138 normalized occupancy for the second.

Going from ACCATGAG to CCCATGCC, the binding signal falls from 0.0976 normalized occupancy to 0.0969 normalized occupancy.

Compared with CCCATGAC, ACCATGAA is lower in binding signal: 0.0853 normalized occupancy for the first, 0.0755 normalized occupancy for the second.

Compared with CCCATGAG, ATCATGTA is lower in binding signal: 0.0921 normalized occupancy for the first, 0.0811 normalized occupancy for the second.

First: ATCATGTC
Second: CCAATGCG
The binding signal of the first is higher: 0.0895 normalized occupancy for the first, 0.0793 normalized occupancy for the second.

Compared with ATCATGTG, CCTATGCG is lower in binding signal: 0.137 normalized occupancy for the first, 0.0749 normalized occupancy for the second.

Compared with ACATCACC, GACCAGCA is lower in binding signal: 0.0798 normalized occupancy for the first, 0.0755 normalized occupancy for the second.

Going from CTGTCGTA to GAGAACTA, the binding signal falls from 0.0747 normalized occupancy to 0.0732 normalized occupancy.

Going from CTCTCGAA to AACGGTTG, the binding signal rises from 0.0729 normalized occupancy to 0.0768 normalized occupancy.

Compared with CGTTGCCA, GGCGGTGA is lower in binding signal: 0.0801 normalized occupancy for the first, 0.0725 normalized occupancy for the second.

Compared with GCCATGCA, CCCATGCA is higher in binding signal: 0.0904 normalized occupancy for the first, 0.0973 normalized occupancy for the second.

First: ACAATGTC
Second: ACCATGAC
The binding signal of the first is lower: 0.079 normalized occupancy for the first, 0.0839 normalized occupancy for the second.

First: ACAATGTG
Second: ACCATGCC
The binding signal of the first is higher: 0.0995 normalized occupancy for the first, 0.0954 normalized occupancy for the second.

First: GCCATGGC
Second: CCCATACA
The binding signal of the first is lower: 0.0823 normalized occupancy for the first, 0.0836 normalized occupancy for the second.

First: GCCATGCC
Second: ACAATGTA
The binding signal of the first is higher: 0.0963 normalized occupancy for the first, 0.085 normalized occupancy for the second.

Going from ACCATGGC to CCCATGAA, the binding signal rises from 0.0734 normalized occupancy to 0.0827 normalized occupancy.

First: CATTTGTA
Second: CATACGCG
The binding signal of the first is higher: 0.0834 normalized occupancy for the first, 0.0762 normalized occupancy for the second.

Going from AGGGAGCG to CCGTACGC, the binding signal falls from 0.0763 normalized occupancy to 0.072 normalized occupancy.

First: ACACCAGT
Second: CCGACTTA
The binding signal of the first is higher: 0.0764 normalized occupancy for the first, 0.0735 normalized occupancy for the second.

Going from CGCTAATC to GAAATAGC, the binding signal rises from 0.0771 normalized occupancy to 0.0789 normalized occupancy.

First: ACAATGCG
Second: ACCATGCG
The binding signal of the first is lower: 0.0867 normalized occupancy for the first, 0.136 normalized occupancy for the second.

Compared with ACTATGCG, ACCATGCA is higher in binding signal: 0.0817 normalized occupancy for the first, 0.0972 normalized occupancy for the second.

Going from TCCATGCA to ACCATGTG, the binding signal rises from 0.0861 normalized occupancy to 0.225 normalized occupancy.

Going from ACCATGGT to ACCATGGA, the binding signal falls from 0.0862 normalized occupancy to 0.0861 normalized occupancy.

Compared with ACCATGTA, ACCATGTC is lower in binding signal: 0.0876 normalized occupancy for the first, 0.0794 normalized occupancy for the second.

First: ACCATGCT
Second: ACCATGAT
The binding signal of the first is higher: 0.123 normalized occupancy for the first, 0.084 normalized occupancy for the second.

Going from ATGCTGGC to CAGGCCTG, the binding signal falls from 0.0864 normalized occupancy to 0.0765 normalized occupancy.

Going from AAACTAAC to ATTGGCGC, the binding signal rises from 0.0741 normalized occupancy to 0.0745 normalized occupancy.

Going from GTACAAGA to CTTCTATC, the binding signal falls from 0.0806 normalized occupancy to 0.0768 normalized occupancy.
